Assay results: PubChem BioAssay (NCI)
About 83,000 compounds went through this panel and 20% of them were active in at least one assay; those are over-represented in the sample as a whole.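 96-well plates, one dose, 48 hours. Percent growth reported; active if below 10.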 Unmarked numbers belong to inactive results. Active and inactive are the calls of the source.

tested on: RPMI-8226 leukemia; assay: NCI-60 one-dose screen, 48 h (100 = growth as untreated, 0 = no growth, -100 = all killed); conditions: 10 µM unless noted

SMILES | growth
CC1(C)NCCC[C@]2(C)[C@H]3CC[C@@H]4[C@H]5[C@H](C(=O)/C=C/c6ccccn6)CC[C@]5(CO)CC[C@@]4(C)[C@]3(C)CC[C@@H]12 | -13.1% (active)
Fc1ccc2nc(-c3cc(-c4ccc5c(c4)OCO5)n[nH]3)[nH]c2c1 | 10.3%
O=C(NC(Cc1cn(Cc2ccccc2)cn1)C(=O)O)OCC1c2ccccc2-c2ccccc21 (configuration not stated) | 114%
Cc1cc(Cl)nc(N(CCCNc2ccnc3cc(Cl)ccc23)Cc2ccco2)n1 | -28.9% (active)
COc1cc(-c2cc3ncccc3c3nc(OCCN(C)C)c4cccnc4c23)cc(OC)c1OC | -7.46% (active)
O=C1CNCCN1 | 98.9%
c1ccc2[nH]c(-c3ccc(Nc4nc(N5CCCCC5)nc(N5CCOCC5)n4)cc3)nc2c1 | 2.47% (active)
NC1=NN=C2N(N)C(=O)c3cnn(-c4ccccc4)c3N2c2nc(-c3ccccc3)cc(-c3ccccc3)c21 | 93.5%

tested on: OVCAR-8 ovarian; assay: as above; conditions: 10 µM unless noted

SMILES | growth
COc1ccc(-c2n[nH]nc2-c2cc3ccccc3s2)cc1O | 27.7%
Cn1cc(-c2csc(-c3c[nH]c4ccc(F)cc34)n2)c2cccnc21 | 47.6%
COc1cc(/C=N/Nc2ncnc3c2c(C)nn3-c2ccc(F)cc2)ccc1O | 96.4%
Cc1ccccc1-c1nc(C(Cl)Cl)nc2cc(-c3ccccc3)nn12 | 86.9%
N#CC1=C(N)Oc2ccc3ccccc3c2C1c1ccccc1 (configuration not stated) | 49.8%
Cc1csc(-c2ccc3c(c2)COC3(CCCN(C)C)c2ccc(F)cc2)c1 (configuration not stated) | 39%
O=C(O)c1cccc2c1Cc1cc([N+](=O)[O-])ccc1-2 | 108%
COc1ccc(C2C(C#N)=C(N)Oc3c2sc2c(F)cccc32)cc1 (configuration not stated) | 25.9%
CCCCCCCCNc1cccc2c1C(=O)c1ccccc1C2=O | 111%
CNC(=O)c1cc(Oc2ccc3nc(NC(=O)Nc4ccc(Cl)cc4)sc3c2)ccn1 | 57.2%
O=C(c1ccccc1)C(CN1CCOCC1)c1ccccc1 (configuration not stated) | 14.2%
NCCn1cc(-c2nc(-c3c[nH]c4ncccc34)cs2)c2ccccc21 | 86.7%
CC1(n2nnnc2N2CCCN(c3ncccc3N)CC2)CCC1 | 102%
C=CC(=O)N[C@H](Cc1ccc(-c2cc(Cl)cc(Cl)c2)cc1)[C@H](O)[C@@H](O)C(=O)O | 90.9%
CCC(c1ccc(OC)cc1)C(CC)c1ccc(O)c(CN2CCCCC2)c1 (configuration not stated) | 80.4%
C/C(=N\Nc1cc(C)c2cc(C)ccc2n1)c1ccccn1 | -60% (active)
Cn1cc(-c2csc(-c3c[nH]c4ccccc34)n2)c2cccnc21 | 39.2%
Oc1ccc(Nc2ccccc2)cc1 | 96%
C(=C\c1c[nH]c2ccccc12)/c1ccc2ccccc2n1 | 78.7%
CC/C(=N/NC(N)=O)c1ccccc1 | 103%
Cc1ccc(N(CC(=O)Nc2ccc(S(=O)(=O)N3CCC(N4CCCC4)CC3)cc2)S(=O)(=O)c2ccc(Cl)cc2)cc1 | 55.2%
O=C(NC(Cc1cn(Cc2ccccc2)cn1)C(=O)O)OCC1c2ccccc2-c2ccccc21 (configuration not stated) | 103%
Cc1cc(Cl)nc(N(CCCNc2ccnc3cc(Cl)ccc23)Cc2ccco2)n1 | 14.5%
COc1cc(-c2cc3ncccc3c3nc(OCCN(C)C)c4cccnc4c23)cc(OC)c1OC | -5.22% (active)
O=C1CNCCN1 | 103%
c1ccc2[nH]c(-c3ccc(Nc4nc(N5CCCCC5)nc(N5CCOCC5)n4)cc3)nc2c1 | 45.7%

tested on: OVCAR-5 ovarian; assay: as above; conditions: 10 µM unless noted

SMILES | growth
Nc1c(C(=O)Nc2cccc(Br)c2)sc2nc3c(cc12)C(=O)CCC3 | 59.3%
Nc1ccccc1NC(=O)c1ccc(CN2CCC/C(=C\c3ccccn3)C2=O)cc1 | 20.9%
CC1(C)CC[C@]2(CO)CC[C@]3(C)C(=CC[C@@H]4[C@@]5(C)CC[C@H](NCO)C(C)(C)[C@@H]5CC[C@]43C)[C@@H]2C1 | 2.64% (active)
COc1cc(-c2cc(-c3nc4cc(Cl)c(Cl)cc4[nH]3)[nH]n2)cc(OC)c1OC | 101%
N#CC1=C(N)Oc2c(sc3c(F)cccc23)C1c1ccc(Cl)cc1 (configuration not stated) | 82.1%
COc1ccccc1CNc1nc(N)nc2[nH]c3ccc(O)cc3c12 | 76.4%
Nc1c(C(=O)Nc2cccc(Cl)c2)sc2ncc(Cl)cc12 | 88.8%
COc1ccc(-c2nc3ccccn3c2-c2nc3ccc(Cl)cc3[nH]2)cc1 | 102%
Cc1ccsc1-c1ccc2c(c1)COC2(CCCN(C)C)c1ccc(F)cc1 (configuration not stated) | 72.1%
NS(=O)(=O)c1ccc(CCNC(=O)/C=C/c2ccc(Cl)cc2)cc1 | 98.5%
CC1(C)NCCC[C@]2(C)[C@H]3CC[C@@H]4[C@H]5[C@H](C(=O)/C=C/c6ccccn6)CC[C@]5(CO)CC[C@@]4(C)[C@]3(C)CC[C@@H]12 | 97.9%
Fc1ccc2nc(-c3cc(-c4ccc5c(c4)OCO5)n[nH]3)[nH]c2c1 | 84.3%
NC1=NN=C2N(N)C(=O)c3cnn(-c4ccccc4)c3N2c2nc(-c3ccccc3)cc(-c3ccccc3)c21 | 104%
